# Source: PubChem BioAssay (Tox21)
# A number with no mark means an inactive call. Inconclusive results are not listed. Entries that show only a call come without a potency. Activity calls are given as the source filed them. The call rests on the fitted dose curve.
# Target: Muscarinic acetylcholine receptor M1 (Homo sapiens) (UniProt P11229)
# Test: Cholinergic receptor muscarinic 1 (CHRM1) small molecule agonists, cell-based qHTS assay (AID 1963589); further: nearly all actives have a fitted effect of over 35% in size
# Conditions: CHRM1-CHO cells, agonist mode, calcium flux fluorescence; series mostly up to 76.8 µM
# Procedure, shortened: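 Human M1 in stable CHO line; 18 h plating, 1 h dye load 37 C; cpd added (agonist mode); Ca2+ fluorescence kinetic read, 1 s intervals; 15 conc, 3 runs.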
# Sequence of Muscarinic acetylcholine receptor M1 (Homo sapiens) (P11229 whole entry, looked up): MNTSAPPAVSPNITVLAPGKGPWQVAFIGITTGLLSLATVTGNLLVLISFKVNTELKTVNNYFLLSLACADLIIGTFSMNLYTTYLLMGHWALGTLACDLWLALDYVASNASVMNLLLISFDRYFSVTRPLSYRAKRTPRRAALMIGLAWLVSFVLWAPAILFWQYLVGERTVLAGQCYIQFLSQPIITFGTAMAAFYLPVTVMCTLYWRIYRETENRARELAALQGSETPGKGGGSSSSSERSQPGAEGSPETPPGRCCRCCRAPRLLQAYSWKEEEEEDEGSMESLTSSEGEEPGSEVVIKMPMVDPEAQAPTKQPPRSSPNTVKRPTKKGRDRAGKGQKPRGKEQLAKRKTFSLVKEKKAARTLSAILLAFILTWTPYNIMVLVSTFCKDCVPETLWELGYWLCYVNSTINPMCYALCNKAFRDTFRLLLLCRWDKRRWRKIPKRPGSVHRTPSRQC
Compound,Potency,activation
CC[N+](C)(CC)CCOC(=O)C1c2ccccc2Oc2ccccc21,inactive,–
C/C=C1/C(=O)C[C@H]2[C@@H]3CCC4=CC(=O)CC[C@]4(C)[C@H]3CC[C@]12C,inactive,–
O=C(NN1CCCC1)NS(=O)(=O)c1ccc(Cl)cc1,inactive,–
CCCNCCC,inactive,–
O=C1CC[C@@H](C(=O)O)N1,inactive,–
C1C2OC2C2C1C1CC2C2OC12 (configuration not stated),inactive,–
CC[C@@]1(c2ccccc2)NC(=O)N(C)C1=O,inactive,–
CC[C@H]1O[C@]2(CC[C@@H]1C)C[C@@H]1C[C@@H](C/C=C(\C)C[C@@H](C)/C=C/C=C3\CO[C@@H]4[C@H](O)C(C)=C[C@@H](C(=O)O1)[C@]34O)O2,inactive,–
CCN(C(=O)N(CC)c1ccccc1)c1ccccc1,inactive,–
CCCCCC/C=C/C=O,inactive,–
CCCCCCCCCCO[C@@H]1O[C@H](CO)[C@@H](O)[C@H](O)[C@H]1O,inactive,–
CC(C)COC(=O)CCCCC(=O)OCC(C)C,inactive,–
CCOC(=O)CC(=O)c1ccccc1,inactive,–
NCCCC(N)(C(=O)O)C(F)F (configuration not stated),inactive,–
CCCCCCCCS(=O)(=O)O,inactive,–
NCCCCCCNCCCCCCN,inactive,–
CCN(CC)CCNC(C(=O)OCCC(C)C)c1ccccc1 (configuration not stated),inactive,–
Oc1cc2ccccc2c2ccccc12,inactive,–
CCCCCCCCCCCCCOC(=O)CCSCCC(=O)OCCCCCCCCCCCCC,–,-0.105% [at 15.8 µM]
CC(C)COC(=O)COc1ccc(Cl)cc1Cl,inactive,–
COC(=O)CC(=O)C(C)(C)C,inactive,–
CC(C)NCC(O)c1cc(O)cc(O)c1 (configuration not stated),inactive,–
O=C=NCC1CCCC(CN=C=O)C1 (configuration not stated),inactive,–
NNc1nc(-c2ccccc2)cs1,inactive,–
O=Cc1cc(O)ccc1Br,inactive,–
Cc1ccc(C)c([N+](=O)[O-])c1,inactive,–
CCN(CC)C(=O)c1ccc(O)c(OC)c1,inactive,–
Cc1cccc(NC(=S)N(C)C)c1,inactive,–
COc1ccc(OC)c(Cl)c1,inactive,–

# System: not listed separately
# Test: cAMP Responsive Elements (CRE) small molecule agonists, cell-based qHTS assay (AID 1963590)
# Conditions: CRE-bla HEK293T, beta-lactamase FRET ratio, 3 h; series mostly up to 92.4 µM
# Procedure, shortened: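 HEK 293T CRE-bla, 2,000 cells/well, 18 h preincubation 37 C/5% CO2; cpds (DMSO) pinned, 3 h; LiveBLAzer B/G FRET substrate, 2 h RT.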
Compound,Potency,activation
CC[N+](C)(CC)CCOC(=O)C1c2ccccc2Oc2ccccc21,inactive,–
O=C(NN1CCCC1)NS(=O)(=O)c1ccc(Cl)cc1,inactive,–
CCCNCCC,inactive,–
O=C1CC[C@@H](C(=O)O)N1,inactive,–
C1C2OC2C2C1C1CC2C2OC12 (configuration not stated),inactive,–
Cc1ccc(C#N)cc1,inactive,–
O=CNc1ccccc1,inactive,–
FC(F)(Cl)C(F)(Cl)Cl,inactive,–
CCCCCCCCCCO[C@@H]1O[C@H](CO)[C@@H](O)[C@H](O)[C@H]1O,inactive,–
CC(C)COC(=O)CCCCC(=O)OCC(C)C,inactive,–
CCOc1ccc(NC(=O)CC(C)=O)cc1,inactive,–
NCCCC(N)(C(=O)O)C(F)F (configuration not stated),inactive,–
Cc1ccccc1Br,inactive,–
CCCCCCCCS(=O)(=O)O,inactive,–
CCOC(=O)[C@@](C)(N)Cc1ccc(O)c(O)c1,inactive,–
CC1(C)SC(C)(C)SC(C)(C)S1,inactive,–
NCCCCCCNCCCCCCN,inactive,–
CCN(CC)CCNC(C(=O)OCCC(C)C)c1ccccc1 (configuration not stated),inactive,–
CCCCCCCCCCCCCOC(=O)CCSCCC(=O)OCCCCCCCCCCCCC,–,-0.927% [at 19 µM]
CC(C)(C)C(=O)CCc1ccc(Cl)cc1,inactive,–
C=C(C)c1cccc(C(=C)C)c1,inactive,–
CC(C)(C)C1CCCCC1=O (configuration not stated),inactive,–
COC(=O)CC(=O)C(C)(C)C,inactive,–
O=Cc1cc(O)ccc1Br,inactive,–
Cc1ccc(C)c([N+](=O)[O-])c1,inactive,–
CCN(CC)C(=O)c1ccc(O)c(OC)c1,inactive,–
Cc1cccc(NC(=S)N(C)C)c1,inactive,–
COc1ccc(OC)c(Cl)c1,inactive,–
